Compound activity (PubChem BioAssay)
Most compounds without a hit are left out; they make up all but 19% or so of the library.
IL1B secr inh – inhibitors of inflammasome signaling (IL-1 beta secretion); THP-1 LPS/ATP IL-1B secretion, AlphaLISA, 16 h; hits give low values; activity change, % at 57.5 µM; 360,000 tested, 4.7% active; AID 743279; in the data active means activity change below about -50%; inconclusive means mostly about -30% to -49%
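THP-1 cells pretreated 1 hr with compounds (up to 57.5 uM final), then stimulated with LPS (250 ng/mL final) plus ATP (1.25 mM final); secreted IL-1B measured by AlphaLISA after 16 hr, decreased signal indicating inhibition.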
HT1080-NT tox – kills 2HG-producing HT-1080-NT fibrosarcoma cells. Potency, µM (series often up to 46.1 µM), without a hit: at the highest dose activity, negative = less viability, actives largely listed as cytotoxic. HT-1080-NT fibrosarcoma viability, CellTiter-Glo ATP luminescence, 48 h. 360,000 tested, 1.6% active;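 further: NT is the 2HG producing partner of a matched IDH1 knockdown line; potency means the concentration at half of the fitted maximal effect; 0% = DMSO-treated cells and -100% = media-only wells without cells; nearly all actives have a fitted effect of over 55% in size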
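Read-out is CellTiter-Glo luminescence after 10 minutes at room temperature, following 48 hours' compound treatment of HT-1080-NT cells (750 cells/well, RPMI, 5% FBS, 37 degrees C).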
TDP1 cell CPT – DT40-hTDP1 cell growth loss with CPT; chicken DT40 Tdp1-/-;hTDP1 cells + 20 nM CPT, ATP luminescence, 48 h; Potency, µM (top dose mostly 46.2 µM), for the others: at the highest dose activity change, negative = growth inhibition, usual class: inhibitors; 420,000 tested, 12% active; AID 686979; further: potency means the concentration at half of the fitted maximal effect; nearly all actives have a fitted effect of over 55% in size
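Cell growth measured by CellTiter-Glo luminescence after a minimum 48 h, 37 C compound exposure with 20 nM CPT in Tdp1-knockout DT40 cells stably expressing hTDP1, seeded 400/well; qHTS titration format.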
HT1080 IDH1KD tx – HT-1080 IDH1 knockdown cell toxicity (counter line); HT-1080 IDH1 knockdown viability, ATP luminescence, 48 h; Potency, µM (highest dose often 46.1 µM), inactives show top-dose activity, negative = toxicity, hits mostly cytotoxic; 360,000 tested, 2% active;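 further: potency means the concentration at half of the fitted maximal effect; 0% = DMSO wells and -100% = cell-free medium wells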
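In this qHTS, HT-1080 cells depleted of IDH1 are exposed for 48 h at 37 °C to compound titrations. Toxicity is scored from CellTiter-Glo luminescence, with DMSO as full viability and medium alone as none.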
TDP1 cell noCPT – qHTS for Inhibitors of human tyrosyl-DNA phosphodiesterase 1 (TDP1): qHTS in cells in absence of CPT | DT40 Tdp1-/- hTDP1 cells, no CPT, ATP luminescence, 48 h | Potency, µM (titrated, usually from 46.2 µM), for the others: at the top dose activity change, negative = growth inhibition, actives largely listed as inhibitors | 420,000 tested, 15% active | AID 686978, 2013; further: potency means the concentration at half of the fitted maximal effect; nearly all actives have a fitted effect of over 55% in size
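Chicken DT40 Tdp1-/- cells stably complemented with human TDP1 were seeded at 400 cells/well with DMSO in place of 20 nM camptothecin. After compound pinning, cells grew at least 48 hr at 37 °C; viability read by CellTiter-Glo luminescence.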
* hit, by the source's call; [ ] = remark or other dose. Unless noted, the call rests on the fitted dose curve; in most records, active means well fitted curve in the direction sought with a large enough effect; inconclusive means small, poorly fitted or top-dose-only effect, or another doubt; inactive means no such curve, though single readings can be large; an effect the other way counts as inactive or inconclusive. Unless noted, on the % scale 0 is the no-effect control and ±100 the full control effect.

Results for CCCCc1c(C)nc2c(-c3ccc(Cl)cc3)c(C)[nH]n2c1=O ?
TDP1 cell CPT: 4.6µM*; TDP1 cell noCPT: 1.6µM*

How did O=C(O)c1sccc1SCc1ccc(Cl)c(Cl)c1 do in these assays?
IL1B secr inh: 11; HT1080-NT tox: -2%; TDP1 cell CPT: 1%; HT1080 IDH1KD tx: -14%; TDP1 cell noCPT: -14%

How did NC(=O)C1CCN(C2=C(NS(=O)(=O)c3ccc(Br)cc3)C(=O)c3ccccc3C2=O)CC1 do in these assays?
IL1B secr inh: 41; HT1080-NT tox: inconclusive; TDP1 cell CPT: 23µM*; HT1080 IDH1KD tx: inconclusive; TDP1 cell noCPT: 18µM*

Results for COc1ccc(N(Cc2ccco2)C(=O)c2ccccc2F)cc1OC ?
IL1B secr inh: -6; HT1080-NT tox: 4%; TDP1 cell CPT: inconclusive; HT1080 IDH1KD tx: -2%; TDP1 cell noCPT: inconclusive

What do the screens show for `COc1ccc(N2CCN(C(CNC(=O)C(=O)NCc3ccc4c(c3)OCO4)c3ccco3)CC2)cc1` (centres undefined)?
IL1B secr inh: 21; HT1080-NT tox: -5%; TDP1 cell CPT: inconclusive; HT1080 IDH1KD tx: -8%; TDP1 cell noCPT: -27%

How did Cn1ncc(C#N)c1/N=C/N(Cc1ccccc1)Cc1ccccc1 do in these assays?
IL1B secr inh: 31; HT1080-NT tox: -19%; TDP1 cell CPT: 15µM*; HT1080 IDH1KD tx: -25%; TDP1 cell noCPT: inconclusive

How did Cc1cccc(N2CCN(C(=O)c3ccncc3)CC2C)c1 (centres undefined) do in these assays?
IL1B secr inh: -2; HT1080-NT tox: 0%; TDP1 cell CPT: -24%; HT1080 IDH1KD tx: -8%; TDP1 cell noCPT: -24%

Results for O=C(Nc1ccncc1)c1ccccc1F ?
IL1B secr inh: inconclusive; HT1080-NT tox: -11%; TDP1 cell CPT: inconclusive; HT1080 IDH1KD tx: -1%; TDP1 cell noCPT: -26%

What do the screens show for `COC(=O)c1cc(S(=O)(=O)N2CCOCC2)ccc1Sc1ccccc1N`?
IL1B secr inh: -19; HT1080-NT tox: -7%[9.24 µM]; TDP1 cell CPT: -15%; HT1080 IDH1KD tx: inconclusive; TDP1 cell noCPT: -17%

How did CN(Cc1ccc(OC(F)F)cc1)C(=O)c1ccc(S(=O)(=O)N(C)c2ccccc2)cc1 do in these assays?
IL1B secr inh: -18; HT1080-NT tox: -11%; TDP1 cell CPT: inconclusive; HT1080 IDH1KD tx: -5%; TDP1 cell noCPT: -14%

What do the screens show for `COc1ccc(CCC2(C)NC(=O)N(C(C)C(=O)Nc3ccccc3F)C2=O)cc1` (centres undefined)?
IL1B secr inh: -6; HT1080-NT tox: -8%; TDP1 cell CPT: -9%; HT1080 IDH1KD tx: -3%; TDP1 cell noCPT: 0%

How did Cc1ccc(-c2csc(NC(=O)c3cccc(S(=O)(=O)N4CCN(C)CC4)c3)n2)cc1 do in these assays?
IL1B secr inh: 15; HT1080-NT tox: -8%; TDP1 cell CPT: inconclusive; HT1080 IDH1KD tx: -10%; TDP1 cell noCPT: 18µM*

What do the screens show for `Cc1cc(C)nc(Sc2c(C)nn(-c3ccccc3)c2C)n1`?
IL1B secr inh: 7; HT1080-NT tox: 1%; TDP1 cell CPT: inconclusive; HT1080 IDH1KD tx: -1%; TDP1 cell noCPT: 21µM*

How did OCCN1CCN(CC#CCn2c3ccccc3c3ccccc32)CC1 do in these assays?
IL1B secr inh: -4; HT1080-NT tox: 21µM*; TDP1 cell CPT: inconclusive; HT1080 IDH1KD tx: inconclusive; TDP1 cell noCPT: inconclusive

What do the screens show for `O=C1CC(SC(=Nc2ccccc2)Nc2ccccc2)C(=O)N1c1cccc(Cl)c1` (centres undefined)?
IL1B secr inh: -6; HT1080-NT tox: inconclusive; TDP1 cell CPT: inconclusive; HT1080 IDH1KD tx: 23µM*; TDP1 cell noCPT: 18µM*

How did COc1cc2nc(CN3CCOCC3)n(CC(=O)NCC(F)(F)F)c(=O)c2cc1OC do in these assays?
IL1B secr inh: -2; HT1080-NT tox: 8%; TDP1 cell CPT: 9%; HT1080 IDH1KD tx: 7%; TDP1 cell noCPT: 9%

Results for O=C(CSc1nc2c([nH]c3ccccc32)c(=O)n1-c1ccccc1)Nc1ccc(Cl)c(Cl)c1 ?
TDP1 cell CPT: 8.2µM*; TDP1 cell noCPT: 10µM*

Results for C[C@@H]1CN([C@H](C)CO)C(=O)CCCn2nncc2CO[C@H]1CN(C)C(=O)Nc1cccc2ccccc12 ?
IL1B secr inh: -1; HT1080-NT tox: -1%; TDP1 cell CPT: 1%; HT1080 IDH1KD tx: -1%; TDP1 cell noCPT: 2%

What do the screens show for `NC(=O)Cc1ccc(Nc2nnc(-c3ccc(O)cc3)c3ccccc23)cc1`?
IL1B secr inh: 0; HT1080-NT tox: 9%; TDP1 cell CPT: -2%; HT1080 IDH1KD tx: 17%; TDP1 cell noCPT: 4%

Results for Cc1ccc(CSC2=NS(=O)(=O)c3ccccc32)cc1 ?
TDP1 cell CPT: 8.9µM*; TDP1 cell noCPT: 11µM*

What do the screens show for `O=C(CSCc1cnn(-c2ccccc2)c1-n1cccc1)N1CCN(Cc2ccccc2)CC1`?
IL1B secr inh: -1; HT1080-NT tox: -11%; TDP1 cell CPT: inconclusive; HT1080 IDH1KD tx: 3%; TDP1 cell noCPT: 13µM*

What do the screens show for `CCN(CC)C(=O)C1CCCN(c2ncnc3c2cnn3-c2ccc(Cl)cc2)C1` (centres undefined)?
IL1B secr inh: -54*; HT1080-NT tox: -7%; TDP1 cell CPT: inconclusive; HT1080 IDH1KD tx: -2%; TDP1 cell noCPT: 18µM*

What do the screens show for `COCCCn1c(=N)c(C(=O)NCC2CCCO2)cc2c(=O)n3cc(C)ccc3nc21` (centres undefined)?
TDP1 cell CPT: -3%; TDP1 cell noCPT: -2%

Results for CC(NC(=O)c1ccc(CS(C)(=O)=O)cc1)c1cccc2ccccc12 (centres undefined) ?
IL1B secr inh: -8; HT1080-NT tox: -13%; TDP1 cell CPT: -1%; HT1080 IDH1KD tx: -2%; TDP1 cell noCPT: -3%

Results for CCn1cc(CN2CCC(C(=O)Nc3ccc(Oc4ccccc4F)cc3)CC2)cn1 ?
IL1B secr inh: 24; HT1080-NT tox: -14%; TDP1 cell CPT: inconclusive; HT1080 IDH1KD tx: -29%; TDP1 cell noCPT: 21µM*

How did COc1ccnc(-n2cccc2C#N)c1C#N do in these assays?
IL1B secr inh: 12; HT1080-NT tox: 1%; TDP1 cell CPT: -9%; HT1080 IDH1KD tx: 7%; TDP1 cell noCPT: -6%

How did CC(=O)c1cn(-c2ccc(Cl)cc2)c(=O)n(Cc2ccc(F)cc2)c1=O do in these assays?
IL1B secr inh: -5; HT1080-NT tox: -13%; TDP1 cell CPT: inconclusive; HT1080 IDH1KD tx: -20%; TDP1 cell noCPT: 9.2µM*
